In PubChem BioAssay (Tox21):
“And” between values parts separate entries of the source, which are not always exact repeats. Equal values may be shown once. Inconclusive results are not listed. Some compounds were tested as several samples or in several runs, with calls that do not always agree. The source made the active and inactive calls. Calls come from the whole dose curve.

test: qHTS assay to identify small molecule agonists of H2AX - cell viability counter screen (AID 1224847); settings: CHO-K1 viability, CellTiter-Glo luminescence, 3 h; series mostly up to 154 µM; activity change, negative = cytotoxicity: at the top concentration; note: nearly all actives have a fitted effect of over 30% in size; for activity change, negative = cytotoxicity: top concentration of the series differs between compounds
Excerpt: National Center for Advancing Translational Sciences [NCATS]
NIH Chemical Genomics Center [NCGC]
U.S. Environmental Protection Agency [EPA]
National Institutes of Environmental Health Sciences [NIEHS]
National Toxicology Program [NTP]
U.S. Food and Drug Administration [FDA]
HTRF phospho-H2AX (Ser139) assay (Cisbio Bioassays, US) enables the quantitative detection of the histone variant H2AX when phosphorylated on serine 139. When double-stranded DNA breaks, either by ionizing radiation or endogenous physiological processes, H2AX becomes phosphorylated at Ser139. This phospho-Ser139 serves as a sensitive biomarker for the detection of such breaks, localizing the site of DNA repair. So, HTRF phospho-H2AX Ser139 is a pertinent assay to study genome stability, the cell cycle, DNA repair, and it serves as a biomarker for cancer, and to understand aging. Wild type CHO-K1 cells were used to identify the inducers of Phospho-H2AX Ser 139 from the Tox21 compound collections. Also cytotoxicity of the Tox21 10K compound library against the CHO-K1 cell line was tested by measuring the cell viability using CellTiter-Glo assay (Promega, Madison, WI).
Tox21 Assay Protocol Summary:
The CHO-K1 cells suspended in culture medium containing 10% FBS were dispensed at 1000 cells/ 3 ul/well in 1536-well white wall/solid bottom plates (Greiner Bio-One North America, NC) using a Multidrop Combi (Thermo Fisher Scientific Inc., Waltham, MA). After the assay plates were incubated at 37C overnight, 23 nl of compounds at 15 concentrations (from 5-48 columns) or positive control (from 1 to 4 columns) were transferred to the assay plates using a Pintool station (Wako, San Diego, CA) into each well resulting in a final DMSO concentration of 0.76%. After 3hr incubation at 37C, 3 uL/well CellTiter-Glo luminescent cell viability reagent (Promega Corporation, Madison, WI) was added using a Flying Reagent Dispenser (FRD) (Aurora Discovery, CA). After incubation at room temperature for 30 min, the luminescence intensity was read using a ViewLux plate reader (PerkinElmer, Waltham, MA).
% is set by controls: 0 for no effect and ±100 for the full control effect; potency is the fitted concentration of half-maximal effect.

Compound | activity change, negative = cytotoxicity | Potency
CNC1(C)C2CCC(C2)C1(C)C (stereo not given) | -5.18% [at 70.9 µM] (inactive) | –
Cc1c(O)cccc1C(=O)N[C@@H](CSc1ccccc1)[C@H](O)CN1C[C@H]2CCCC[C@H]2C[C@H]1C(=O)NC(C)(C)C | – | 49.2 µM (active)
O=C(OCc1ccccc1)c1ccc(O)cc1 | 1.55% [at 70.9 µM] (inactive) | –
Nc1nc(=S)c2[nH]cnc2[nH]1 | -15.3% (inactive) | –
CN1C(=O)c2ccc([N+](=O)[O-])cc2C1=O | 0.235% (inactive) | –
O=S(=O)(O)c1ccc2nc(-c3ccccc3)[nH]c2c1 | – | 30.3 µM (active) and 22 µM (active)
OCCN1CCNCC1 | – | inactive
CC(=O)OCC1=C(C(=O)O)N2C(=O)[C@@H](NC(=O)Cc3cccs3)[C@H]2SC1 | 8.41% [at 70.9 µM] (inactive) | –
CC(C)C(=O)c1c(C(C)C)nn2ccccc12 | 9.42% [at 70.9 µM] (inactive) | –
NC12CC3CC(CC(C3)C1)C2 | 3.65% [at 70.9 µM] (inactive) | –
Cc1cccc([N+](=O)[O-])c1C(=O)O | -0.324% (inactive) | –
Cc1scc2c1N(C(=O)CN1CCN(C)CC1)c1ccccc1NC2=O | 1.74% [at 70.9 µM] (inactive) | –
O=C1CC2(CCCC2)CC(=O)N1CCCCN1CCN(c2ncccn2)CC1 | 2.78% [at 70.9 µM] (inactive) | –
CCCCCCCCCCCCCCCCCl | 2.02% [at 31.6 µM] (inactive) | –
CCCCOCCOC(=O)c1ccccc1C(=O)OCCOCCCC | -1.72% (inactive) | –
CC(=O)Nc1ccc(C(=O)CCl)cc1 | 0.334% (inactive) | –
CCn1cc(C(=O)O)c(=O)c2cc(F)c(N3CCNC(C)C3)c(F)c21 (stereo not given) | -6.6% [at 70.9 µM] (inactive) | –
O=C(O)Cn1cnnn1 | 1.68% [at 70.9 µM] (inactive) | –
[Cl][In]([Cl])[Cl] | 0.097% (inactive) | –
O=C(O)c1cccc(C(=O)O)c1 | – | inactive

Compound | activity change, negative = cytotoxicity | Potency
Cc1ccc(-c2cc(C(F)(F)F)nn2-c2ccc(S(N)(=O)=O)cc2)cc1 | – | 100 µM (active) and 113 µM (active)
O=C1NCC2(CCN(CCc3ccccc3)CC2)O1 | -1.01% [at 70.9 µM] (inactive) | –
CCC(CO)(CO)COCC(CC)(CO)CO | 0.313% (inactive) | –
CCOc1ccccc1C(N)=O | – | inactive
CCCCCCCCCCCC[N+](C)(C)C | – | 113 µM (active) and inactive
C=CC(=O)OCCCCCCCC | -2.16% (inactive) | –
O=C(O)CP(=O)(O)O | 4.17% [at 70.9 µM] (inactive) | –
O=C(Oc1ccccc1)c1ccccc1O | -0.198% [at 70.9 µM] (inactive) | –
C1COC(NC(C2CC2)C2CC2)=N1 | 3.16% [at 70.9 µM] (inactive) | –
C/C=C/c1ccc(OCC)c(O)c1 | – | inactive
CC1COC(=O)O1 (stereo not given) | – | inactive
OCCOCCN1CCN(C(c2ccccc2)c2ccc(Cl)cc2)CC1 (stereo not given) | – | 125 µM (active) and inactive
NC(N)=NC(=O)Cc1c(Cl)cccc1Cl | -2.78% [at 70.9 µM] (inactive) | –
Clc1ccc2c(c1)C(N1CCNCC1)=Nc1ccccc1O2 | – | inactive
CO[Si](OC)(OC)c1ccccc1 | 2.08% (inactive) | –
Cc1cc(Cc2cc(C)cc(C(C)(C)C)c2O)c(O)c(C(C)(C)C)c1 | – | 40.3 µM (active) and 31.8 µM (active)
CCN(CC)CCOc1ccc(/C(=C(\Cl)c2ccccc2)c2ccccc2)cc1 | – | 81.7 µM (active)
CC1=C(C=O)C(C)(C)CC=C1 | 2.36% (inactive) | –
CC[C@]1(O)C[C@@H]2CN(CCc3c([nH]c4ccccc34)[C@@](C(=O)OC)(c3cc4c(cc3OC)N(C)[C@H]3[C@@](O)(C(=O)OC)[C@H](OC(C)=O)[C@]5(CC)C=CCN6CC[C@]43[C@@H]65)C2)C1 | -1.42% [at 70.9 µM] (inactive) | –
CC(C)(C)NC(=O)[C@@H]1CN(Cc2cccnc2)CCN1C[C@@H](O)C[C@@H](Cc1ccccc1)C(=O)N[C@H]1c2ccccc2C[C@H]1O | – | inactive
